According to paper PMC7862700, “An all-to-all approach to the identification of sequence-specific readers for epigenetic DNA modifications on cytosine”:

What was measured:
Assay in all cases: DAPPL (digital affinity profiling via proximity ligation, sequencing); 10 mM Tris-HCl pH 7.5, 50 mM NaCl, 1 mM DTT, 4% glycerol, room temperature, 30 min; GST-TFs on glutathione beads, 16-mer random dsDNA library, 0.1% formaldehyde crosslink after washing; high values mean tight binding
Conditions in all cases: protein: recombinant; tags: N-terminal GST; dsDNA, one strand shown
FLI1 = target: T1, FLI1 (Homo sapiens, UniProt Q01543 1-452)
T1 sequence: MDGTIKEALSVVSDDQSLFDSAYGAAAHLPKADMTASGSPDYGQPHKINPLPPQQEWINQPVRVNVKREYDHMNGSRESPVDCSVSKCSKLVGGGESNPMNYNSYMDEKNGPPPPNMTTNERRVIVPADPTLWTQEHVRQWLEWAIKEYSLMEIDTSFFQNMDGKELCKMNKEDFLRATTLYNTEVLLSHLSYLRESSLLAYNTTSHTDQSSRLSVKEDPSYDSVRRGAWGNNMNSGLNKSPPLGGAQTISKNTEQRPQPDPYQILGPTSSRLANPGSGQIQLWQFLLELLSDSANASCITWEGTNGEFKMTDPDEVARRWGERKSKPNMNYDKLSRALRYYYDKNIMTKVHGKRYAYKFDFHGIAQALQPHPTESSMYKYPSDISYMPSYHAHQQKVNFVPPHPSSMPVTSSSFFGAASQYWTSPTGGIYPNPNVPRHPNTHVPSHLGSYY
In short: (§1)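 Binding signal is each hexamer's read frequency for a factor divided by its frequency in the tag-only sample. The factors were GST-fused human transcription factors from yeast, captured on glutathione beads, DNA-barcoded and pooled with that sample. Pools were incubated with 200 nmole of a random double-stranded 16-mer DNA library in Tris/NaCl/DTT/glycerol buffer at room temperature for 30 min, then washed, crosslinked with 0.1% formaldehyde, proximity-ligated with BsaI/T4 ligase (1 h, 37 °C), PCR-amplified and sequenced on an Illumina NextSeq500.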

ELK1 = target: T2, ELK1 (Homo sapiens, UniProt P19419 1-428)
T2 sequence: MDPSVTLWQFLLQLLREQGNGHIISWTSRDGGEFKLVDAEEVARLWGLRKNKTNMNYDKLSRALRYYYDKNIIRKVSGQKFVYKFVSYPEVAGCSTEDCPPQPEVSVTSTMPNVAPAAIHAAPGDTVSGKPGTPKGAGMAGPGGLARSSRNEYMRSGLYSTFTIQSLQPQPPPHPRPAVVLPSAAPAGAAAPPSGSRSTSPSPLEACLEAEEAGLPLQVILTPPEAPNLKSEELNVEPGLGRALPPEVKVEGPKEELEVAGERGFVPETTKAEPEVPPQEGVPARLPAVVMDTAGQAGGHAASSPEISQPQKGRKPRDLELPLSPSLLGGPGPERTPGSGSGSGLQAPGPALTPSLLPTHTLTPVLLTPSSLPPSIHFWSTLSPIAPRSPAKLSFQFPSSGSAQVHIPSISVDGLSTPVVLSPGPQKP
In short: as §1

GABPA = target: T3, GABPA (Homo sapiens, UniProt Q06546 1-454)
T3 sequence: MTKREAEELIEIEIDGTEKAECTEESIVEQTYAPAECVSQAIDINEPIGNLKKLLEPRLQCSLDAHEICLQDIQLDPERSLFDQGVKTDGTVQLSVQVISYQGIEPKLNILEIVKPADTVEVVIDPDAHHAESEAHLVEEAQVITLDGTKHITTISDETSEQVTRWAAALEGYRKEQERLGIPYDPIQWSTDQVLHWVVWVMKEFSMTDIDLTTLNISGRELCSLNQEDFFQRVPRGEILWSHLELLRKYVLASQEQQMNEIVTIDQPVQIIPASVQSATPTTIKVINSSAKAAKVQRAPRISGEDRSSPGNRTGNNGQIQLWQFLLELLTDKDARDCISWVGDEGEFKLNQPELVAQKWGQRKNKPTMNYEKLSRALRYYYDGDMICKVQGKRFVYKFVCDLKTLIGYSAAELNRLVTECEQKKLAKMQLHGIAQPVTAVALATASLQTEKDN
In short: as §1

ERG = target: T4, ERG (Homo sapiens, UniProt P11308 1-479)
T4 sequence: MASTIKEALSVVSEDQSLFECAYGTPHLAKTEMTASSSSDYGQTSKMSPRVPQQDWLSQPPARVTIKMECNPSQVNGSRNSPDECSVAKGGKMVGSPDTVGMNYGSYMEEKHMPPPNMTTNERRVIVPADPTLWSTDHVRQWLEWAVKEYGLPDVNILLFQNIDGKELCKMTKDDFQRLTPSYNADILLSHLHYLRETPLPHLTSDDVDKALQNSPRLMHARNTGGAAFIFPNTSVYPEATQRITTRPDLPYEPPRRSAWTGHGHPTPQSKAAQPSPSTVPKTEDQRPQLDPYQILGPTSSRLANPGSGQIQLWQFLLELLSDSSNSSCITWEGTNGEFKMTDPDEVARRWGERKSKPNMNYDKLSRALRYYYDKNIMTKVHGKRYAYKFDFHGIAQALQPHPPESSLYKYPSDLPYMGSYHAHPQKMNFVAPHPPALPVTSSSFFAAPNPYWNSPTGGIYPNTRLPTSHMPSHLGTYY
In short: as §1

ELF1 = ELF1 (Homo sapiens, UniProt P32519 1-619)
ELF1, sequence (P32519 whole entry): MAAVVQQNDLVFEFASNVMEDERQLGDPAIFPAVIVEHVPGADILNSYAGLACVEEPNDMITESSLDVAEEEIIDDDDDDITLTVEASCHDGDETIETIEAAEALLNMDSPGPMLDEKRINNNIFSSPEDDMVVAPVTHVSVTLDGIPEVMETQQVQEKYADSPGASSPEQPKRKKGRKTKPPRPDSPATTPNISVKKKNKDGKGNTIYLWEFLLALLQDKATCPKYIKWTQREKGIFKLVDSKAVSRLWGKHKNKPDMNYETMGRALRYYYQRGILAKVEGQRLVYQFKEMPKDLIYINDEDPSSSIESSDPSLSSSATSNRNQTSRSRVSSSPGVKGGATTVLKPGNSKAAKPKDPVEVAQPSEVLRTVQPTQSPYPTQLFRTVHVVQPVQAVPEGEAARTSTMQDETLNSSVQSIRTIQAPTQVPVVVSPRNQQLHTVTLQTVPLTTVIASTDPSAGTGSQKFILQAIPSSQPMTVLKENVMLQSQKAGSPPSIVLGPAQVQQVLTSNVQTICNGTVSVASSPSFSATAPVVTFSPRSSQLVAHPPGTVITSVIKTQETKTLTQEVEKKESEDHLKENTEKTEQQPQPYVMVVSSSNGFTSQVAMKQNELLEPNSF
In short: as §1

EHF = target: T5, EHF (Homo sapiens, UniProt Q9NZC4 1-300)
T5 sequence: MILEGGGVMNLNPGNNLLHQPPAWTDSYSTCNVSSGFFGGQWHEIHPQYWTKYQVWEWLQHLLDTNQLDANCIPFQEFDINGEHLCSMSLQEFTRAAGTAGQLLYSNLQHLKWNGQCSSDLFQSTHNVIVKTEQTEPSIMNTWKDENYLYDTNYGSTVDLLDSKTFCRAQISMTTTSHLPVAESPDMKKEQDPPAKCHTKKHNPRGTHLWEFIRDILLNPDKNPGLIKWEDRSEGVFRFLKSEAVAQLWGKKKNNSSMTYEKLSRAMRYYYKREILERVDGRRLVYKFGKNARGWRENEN
In short: as §1

SPI1 = SPI1 (Homo sapiens, UniProt P17947 1-270)
In short: as §1

SPIB = SPIB (Homo sapiens, UniProt Q01892 1-262)
SPIB, sequence (Q01892 whole entry): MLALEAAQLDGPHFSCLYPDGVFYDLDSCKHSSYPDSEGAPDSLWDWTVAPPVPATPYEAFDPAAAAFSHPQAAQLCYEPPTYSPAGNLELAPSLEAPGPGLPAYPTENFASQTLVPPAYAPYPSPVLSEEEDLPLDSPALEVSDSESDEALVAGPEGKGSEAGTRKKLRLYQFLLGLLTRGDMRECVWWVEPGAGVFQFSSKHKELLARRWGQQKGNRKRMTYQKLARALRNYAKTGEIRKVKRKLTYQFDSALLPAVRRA
In short: as §1

FEV = target: T6, FEV (Homo sapiens, UniProt Q99581 1-238)
T6 sequence: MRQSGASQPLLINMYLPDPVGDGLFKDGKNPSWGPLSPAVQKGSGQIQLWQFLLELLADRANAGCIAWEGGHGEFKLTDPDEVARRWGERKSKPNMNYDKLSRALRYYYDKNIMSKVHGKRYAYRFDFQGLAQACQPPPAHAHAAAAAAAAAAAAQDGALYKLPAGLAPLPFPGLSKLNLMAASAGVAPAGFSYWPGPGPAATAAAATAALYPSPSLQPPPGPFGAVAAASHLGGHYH
In short: as §1

ETV5 = ETV5 (Homo sapiens, UniProt P41161 1-510)
ETV5, sequence (P41161 whole entry): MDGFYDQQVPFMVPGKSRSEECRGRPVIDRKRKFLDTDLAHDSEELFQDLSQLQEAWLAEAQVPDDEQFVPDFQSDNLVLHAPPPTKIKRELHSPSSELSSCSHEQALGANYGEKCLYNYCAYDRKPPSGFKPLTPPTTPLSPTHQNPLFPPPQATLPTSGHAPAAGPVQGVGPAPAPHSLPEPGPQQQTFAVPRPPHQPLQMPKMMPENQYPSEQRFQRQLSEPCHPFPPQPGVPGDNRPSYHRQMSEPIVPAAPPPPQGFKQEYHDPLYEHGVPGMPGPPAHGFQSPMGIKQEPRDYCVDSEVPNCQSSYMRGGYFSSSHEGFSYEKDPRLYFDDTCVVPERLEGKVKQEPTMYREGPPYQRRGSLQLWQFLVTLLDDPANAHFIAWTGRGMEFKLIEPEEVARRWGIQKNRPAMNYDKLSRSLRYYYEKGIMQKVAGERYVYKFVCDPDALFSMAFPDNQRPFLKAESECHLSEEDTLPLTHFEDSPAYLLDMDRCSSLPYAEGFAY
In short: as §1

Which binding signal (FLI1) does the source give for CATTGT here?
Its binding signal is 1.2 fold enrichment (6-mer frequency, TF over GST control).

And the binding signal (ELK1)?
The binding signal was 1.14 fold enrichment (6-mer frequency, TF over GST control).

And the binding signal (GABPA)?
The binding signal was 1.19 fold enrichment (6-mer frequency, TF over GST control).

What about the binding signal (ERG) of the same sequence?
The binding signal was 1.12 fold enrichment (6-mer frequency, TF over GST control).

What about the binding signal (ELF1) of the same sequence?
Its binding signal is 1.1 fold enrichment (6-mer frequency, TF over GST control).

And the binding signal (EHF)?
Its binding signal is 1.14 fold enrichment (6-mer frequency, TF over GST control).

What about the binding signal (SPI1) of the same sequence?
The binding signal was 1.04 fold enrichment (6-mer frequency, TF over GST control).

And the binding signal (SPIB)?
The binding signal was 1.04 fold enrichment (6-mer frequency, TF over GST control).

What about the binding signal (FEV) of the same sequence?
Its binding signal is 1.09 fold enrichment (6-mer frequency, TF over GST control).

And the binding signal (ETV5)?
Its binding signal is 1.19 fold enrichment (6-mer frequency, TF over GST control).
